# Values joined by “and” are separate entries in the source; they are usually repeats but may differ in a detail not shown here. Identical values can stand only once. Inconclusive results are not listed. Entries that show only a call come without a potency. Some compounds were tested as several samples or in several runs, with calls that do not always agree. Active and inactive are the calls of the source. Unless noted, calls follow the shape of the dose curve; as a rule, active = well fitted curve in the direction sought with a large enough effect; inconclusive = small, poorly fitted or top-dose-only effect, or another doubt; inactive = no such curve, though single readings can be large; an effect the other way counts as inactive or inconclusive.
# Assays:
# [1] = High-throughput drug toxicity screening in the BPDCN cell line Cal-1 (AID 1224825; call rule not given here); conditions: Cal-1 BPDCN cell viability, qHTS; at 45.8 µM (top of the series) unless noted
# How it was run: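 Cal-1 cells, 500 per well in phenol-red-free RPMI with 10% FBS, exposed to compounds for 48 hours at 37C, 5% CO2. Viability read by CellTiter-Glo luminescence; percent activity normalized to DMSO (100%) and 9.2 uM bortezomib final (0%).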
# [2] = qHTS assay for measurement of the activity of small molecule inhibitors on Zika virus induced Caspase-3 activity in human iPSC derived neural progenitor cells (hNPCs) (AID 1224857); conditions: hNPCs ZIKV-induced caspase-3/7, Caspase-Glo luminescence, 6 h; series mostly up to 45.7 µM; also: nearly all actives have a fitted effect of over 65% in size; also: potency is read from the fitted curve at half-maximal effect
# How it was run: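 Zika virus (2 FFU/cell) infection of human iPSC-derived NPCs, 6 h, following 1 h compound preincubation. Read-out: Caspase-Glo 3/7 luminescence.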
# [3] = qHTS assay for measurement of the activity of small molecule inhibitors on Zika virus induced Caspase-3 activity in human astrocytoma cells (AID 1224859); conditions: SNB-19 ZIKV-induced caspase-3/7, luminescence, 6 h; series mostly up to 45.7 µM
# How it was run: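 Caspase activation in ZIKV-infected SNB-19 cells (2 FFU/cell, 6 h) measured by Caspase-Glo 3/7 luminescence after 30 min RT; compound pre-incubated 1 h; normalised to uninfected and infected controls.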
# [4] = Identifying Small Molecule Inhibitors of Pancreatic Cancer Stem Cells (A2780, Spheroid) (AID 1259357); conditions: Potency: A2780 spheroid viability; series mostly up to 46.1 µM;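 also: potency is read from the fitted curve at half-maximal effect; compound exposure lasted 48 h before the ATP luminescence read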
# How it was run: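 Cytotoxicity read by CellTiter-Glo luminescence after 48 h compound exposure at 37C; percent activity scaled between DMSO-treated cells and cell-free wells. Spheroid formats used cells pre-formed 14 days in stem cell media on hydrogel.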
# [5] = qHTS Screen of the MIPE 4.0 Collection Against Ewings Sarcoma (TC71) (AID 1259253); conditions: TC71 Ewing sarcoma viability, CellTiter-Glo, 48 h; series mostly up to 45.8 µM; also: nearly all actives have a fitted effect of over 40% in size; also: potency is read from the fitted curve at half-maximal effect
# How it was run: (§1)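 Viability screen: 48 h incubation at 37C, 95% humidity, 5% CO2 with serially titrated compound, followed by CellTiter-Glo readout.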
# [6] = qHTS Screen of the MIPE 4.0 Collection Against Ewings Sarcoma (EW8) (AID 1259255); conditions: EW8 Ewing sarcoma viability, CellTiter-Glo, 48 h; series mostly up to 45.8 µM; also: nearly all actives have a fitted effect of over 35% in size; also: potency is read from the fitted curve at half-maximal effect
# How it was run: as §1
# [7] = qHTS Screen of the MIPE 4.0 Collection Against Ewings Sarcoma (TC32) (AID 1259256); conditions: TC32 Ewing sarcoma viability, CellTiter-Glo, 48 h; series mostly up to 45.8 µM; also: nearly all actives have a fitted effect of over 45% in size; also: potency is read from the fitted curve at half-maximal effect
# How it was run: as §1
# [8] = qHTS assay to identify small molecule inhibitors of chordoma cells - UCH-2 (AID 1259356); conditions: UCH-2 chordoma viability, CellTiter-Glo ATP luminescence, 48 h; series mostly up to 46.1 µM
# [9] = qHTS assay to identify small molecule inhibitors of chordoma cells - UCH-1 (AID 1259355); conditions: UCH-1 chordoma viability, CellTiter-Glo, 48 h, combination, with auranofin plus four topoisomerase inhibitors; series mostly up to 46.1 µM; also: nearly all actives have a fitted effect of over 55% in size; also: potency is read from the fitted curve at half-maximal effect
# How it was run: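 Cells (800/well) were seeded and left overnight at 37 C, 5% CO2, then treated with drugs at 15 concentrations plus a combination mix of auranofin, camptothecin, doxorubicin, rubitecan and topotecan. Viability after 48hr was read by CellTiter-Glo luminescence.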
# [10] = qHTS Screen of the MIPE 4.0 Collection Against Ewings Sarcoma (RDES) (AID 1259252); conditions: RD-ES Ewing sarcoma viability, CellTiter-Glo, 48 h; series mostly up to 45.8 µM; also: nearly all actives have a fitted effect of over 35% in size; also: potency is read from the fitted curve at half-maximal effect
# How it was run: as §1
Structure (SMILES),viability (% of control) [1] [%],Potency [2],Potency [3],Potency [4],Potency [5],Potency [6],Potency [7],Potency [8],Potency [9],Potency [10]
CC(C)c1ccc2c(c1)c(SC(C)(C)C)c(CC(C)(C)C(=O)O)n2Cc1ccc(Cl)cc1,119,inactive,inactive,18.7 µM (active),–,–,–,–,–,–
Cc1cc(C2CCCCC2)n(O)c(=O)c1,5.31,inactive,inactive,–,5.26 µM (active),14.8 µM (active),2.64 µM (active),–,–,–
S=c1nc[nH]c2nc[nH]c12,89.6,inactive,inactive,–,1.87 µM (active),2.64 µM (active),3.32 µM (active),inactive,–,–
Cc1nc(Nc2ncc(C(=O)Nc3c(C)cccc3Cl)s2)cc(N2CCN(CCO)CC2)n1,11.7,inactive,inactive,–,–,20.9 µM (active),–,–,–,–
O=C1CCc2ccc(OCCCCN3CCN(c4cccc(Cl)c4Cl)CC3)cc2N1,110,inactive,inactive,–,–,–,–,inactive,–,–
COC(=O)C1=C(C)NC(C)=C(C(=O)OCCCN2CCC(c3ccccc3)(c3ccccc3)CC2)C1c1cccc([N+](=O)[O-])c1 (stereo not given),123,inactive,inactive,–,20.9 µM (active),18.7 µM (active),–,–,31.6 µM (active),–
O=C(NC(Cc1cc(=O)[nH]c2ccccc12)C(=O)O)c1ccc(Cl)cc1 (stereo not given),108,inactive,inactive,–,–,inactive,–,inactive,inactive,–
CCOC(=O)C(C)Oc1cccc2c(=O)n(CC(=O)Nc3ccc4c(c3)OCCO4)ccc12 (stereo not given),88,inactive,inactive,–,–,2.64 µM (active),3.32 µM (active),–,–,–
NC(=O)Cc1cccc(C(=O)c2ccccc2)c1N,114,inactive,inactive,–,–,inactive,–,–,–,–
N=C(N=C(N)N)N1CCOCC1,127,inactive,inactive,–,–,–,–,inactive,inactive,–
O=C1c2c(O)cc(O)cc2OC(c2ccc(O)c(O)c2)C1O (stereo not given),105,inactive,inactive,–,–,inactive,–,–,–,–
Clc1ccc(C(Cn2ccnc2)OCc2ccsc2Cl)c(Cl)c1 (stereo not given),32.2,inactive,inactive,–,–,–,–,inactive,inactive,–
C[C@H](Cc1ccc(O)c(O)c1)[C@@H](C)Cc1ccc(O)c(O)c1,5.77,inactive and 26.4 µM (active),inactive,–,–,16.6 µM (active),13.2 µM (active),inactive,–,–
O=C(O)c1cccc(-c2noc(-c3ccccc3F)n2)c1,93.8,inactive,inactive,–,–,–,–,inactive,–,–
CN1CCC(=C2c3ccccc3CCc3sccc32)CC1,69,inactive,inactive,–,–,–,–,inactive,–,–
COC1=C(OC)C(=O)C(CCCCCCCCCCO)=C(C)C1=O,24.2,inactive,inactive,–,–,–,–,inactive,–,–
CC(C)[C@H](N)C(=O)OCCOCn1cnc2c(=O)[nH]c(N)nc21,28.8,inactive,inactive,–,–,inactive,inactive,inactive,–,–
Cc1cccc(C)c1OCC(=O)N[C@@H](Cc1ccccc1)[C@@H](O)C[C@H](Cc1ccccc1)NC(=O)[C@H](C(C)C)N1CCCNC1=O,91.4,inactive,inactive,–,–,–,–,inactive,–,–
CCCOc1ccc2nc(NC(=O)OC)[nH]c2c1,14.2,inactive,inactive,–,0.0093 µM (active),0.0066 µM (active),inactive,inactive,–,–
CC(=O)Nc1ccc(O)cc1,33.3,inactive,–,–,–,–,–,–,–,inactive
Cc1nc(-c2ccc(OCC(C)C)c(C#N)c2)sc1C(=O)O,105,5.26 µM (active) and inactive,–,–,–,inactive,inactive,–,–,inactive
Cc1ccc(NC(=O)c2ccc(CN3CCN(C)CC3)cc2)cc1Nc1nccc(-c2cccnc2)n1,81,inactive,–,–,–,–,–,inactive,inactive,–
C[C@]12CCC(=O)C=C1CC[C@@H]1[C@H]2[C@@H](O)C[C@@]2(C)[C@H]1CC[C@]2(O)C(=O)CO,71.5,inactive,–,–,inactive,inactive,inactive,inactive,inactive,20.9 µM (active)
